The text below walks through data of PubChem BioAssay AID1053124 (Broad Institute, 2014).

Entries with a potency or affinity are not part of this list. Unmarked numbers belong to inactive results.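 Rule for the calls: active = cell killing whose fitted half-effect concentration is at most twice the top valid dose tested; inconclusive = flat curve with 30 to 70% killing, or a poor fit; inactive = effect in the rising direction, plus the rest.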

The nature of the assay: A549 cell cytotoxicity, dose response, cytotoxicity control, ATP luminescence, cherry-pick, set 2 (AID 1053124).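 Note: 0% = neutral control wells and -100% = mitoxantrone 10 µM positive control.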 Particulars: A549 viability, ATP luminescence (CellTiter-Glo), 72 h; series mostly up to 26 µM; activity change, negative = cytotoxicity: at the top concentration. A general note: In ATP-based viability assays light output follows the ATP content of the culture.
With `COc1cccc(N2CCN(C(=O)C3CCCN(S(=O)(=O)c4cnc[nH]4)C3)CC2)c1` (configuration not stated), the “activity change, negative = cytotoxicity” value is -0.022%.
With `CCNC(=O)c1cc2c(=O)n3cccc(C)c3nc2n(Cc2ccc(C)cc2)c1=N` the figure was -23.1%; with `COc1ccc(CCN=C(N)NS(=O)(=O)c2ccc(F)cc2)cc1`, -7.67%.
Next, `Cc1cc(-c2ccccc2)c2ccc(NC(=O)C(C)(C)C)nc2n1`: -7.08%; `CCc1cccc(C)c1NC(=S)NCc1ccc2c(c1)cc(C)n2C`: 2.91%; `CCN(CC)c1ccc2cc(C(N)=O)c(=O)oc2c1`: 0.837%.
With `CC(C)CCN(CCC(C)C)CC(O)Cn1c2ccccc2c(=O)c2ccccc21` (configuration not stated) the figure was 14%; with `Cc1c(C(=O)NCc2ccc3c(c2)OCCO3)sc(=O)n1Cc1ccccc1F`, -0.515%; with `Clc1ccccc1C1=CC(c2ccco2)n2ncnc2N1` (configuration not stated), -3.99%.
Regarding `COc1cc(C(c2c(C(=O)O)[nH]c3ccccc23)c2c(C(=O)O)[nH]c3ccccc23)ccc1OCc1ccccc1`, the “activity change, negative = cytotoxicity” value was 2.4%.
Next, `Cc1cccn2c(=O)c3cc(C(=O)NC(C)c4ccccc4)c(=N)n(CCCn4ccnc4)c3nc12` (configuration not stated): -9.79%; `O=C(Nc1ccc(-c2ccco2)cc1)C1CCCN(Cc2ccco2)C1` (configuration not stated): -10.8%.
With `CCN(CC)Cc1c(O)c(Cl)cc2c(C)cc(=O)oc12` the figure was -1.59%; with `O=C(NNc1cc(N2CCCC2)nc(N2CCCC2)n1)c1ccc([N+](=O)[O-])cc1`, -12.8%.
Next, `O=C(O)c1[nH]c2ccccc2c1C(c1cc(Br)ccc1O)c1c(C(=O)O)[nH]c2ccccc12`: 2.61%; `CC(=O)c1cc2c(ccc3ccccc32)oc1=O`: -2.08%.
Consider `CCCCN1C=C(C(=O)OC)C(c2ccccc2Cl)C(C(=O)OC)=C1`, for which the “activity change, negative = cytotoxicity” value was -12.4%.
